Where “and” joins values, the source holds several entries; their conditions need not be identical. Equal entries are not always repeated. Where two headings read alike, the source gives them in different places.
Columns and labels:
SRMS = details: concentration: 1 μM, replicates: in singlicate, n = 1
SRPK1 = details: concentration: 1 μM, replicates: in singlicate, n = 1
SRPK2 = details: concentration: 1 μM, replicates: in singlicate, n = 1
SRPK3 = details: concentration: 1 μM, replicates: in singlicate, n = 1
STK16 = details: concentration: 1 μM, replicates: in singlicate, n = 1
STK33 = details: concentration: 1 μM, replicates: in singlicate, n = 1
STK35 = details: concentration: 1 μM, replicates: in singlicate; n = 1
STK36 = details: concentration: 1 μM, replicates: in singlicate, n = 1
STK39 = details: concentration: 1 μM, replicates: in singlicate, n = 1
SYK = details: concentration: 1 μM, replicates: in singlicate, n = 1
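Note: KINOMEscan kinase panel screen.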

Structure (SMILES)	%Inh (SRMS)	%Inh (SRPK1)	%Inh (SRPK2)	%Inh (SRPK3)	%Inh (STK16)	%Inh (STK33)	%Inh (STK35)	%Inh (STK36)	%Inh (STK39)	%Inh (SYK)	%Inh (SRMS; 1 µM)	%Inh (SRPK1; 1 µM)	%Inh (SRPK2; 1 µM)	%Inh (SRPK3; 1 µM)	%Inh (STK16; 1 µM)	%Inh (STK33; 1 µM)	%Inh (STK36; 1 µM)	%Inh (STK39; 1 µM)	%Inh (SYK; 1 µM)
Fc1cccc(COc2ccc(Nc3ncnc4cc[nH]c34)cc2Cl)c1	0%	8%	7%	33%	20%	15%	0%	33%	9%	32%	–	–	–	–	–	–	–	–	–
COc1cc2c(Nc3cccc(NC(=O)c4ccccc4)c3)ncnc2cc1OCCCN1CCOCC1 [GSK223810]	0%	34%	0%	23%	0%	4%	5%	9%	0%	9%	–	–	–	–	–	–	–	–	–
Cl.Cn1ccc(-c2cccc(Nc3ccnc4cc(-c5nccs5)ccc34)c2)n1 [GW525701]	0%	0%	51%	0%	4%	0%	0%	0%	6%	0%	–	–	–	–	–	–	–	–	–
c1ccc(-c2ccc3c(-c4ccnc(Nc5ccc6c(c5)OCCO6)n4)cnn3n2)cc1 [GW818941]	0%	48%	0%	21%	95.8%	17%	8%	25%	22%	7%	–	–	–	–	–	–	–	–	–
Nc1nc(-c2ccccn2)c(-c2ccnc3ccccc23)s1 [GW548057]	0%	0%	58%	0%	19%	1%	0%	0%	7%	2%	–	–	–	–	–	–	–	–	–
O=C(CCO)NCCn1ccc2ncnc(Nc3ccc(Oc4cccc(C(F)(F)F)c4)c(Cl)c3)c21	0%	0%	0%	4%	8%	0%	5%	0%	0%	4%	–	–	–	–	–	–	–	–	–
CCC(CC)(CC)n1cnc2c(N)ncnc21 [SKF-97620]	22%	14%	20%	22%	2%	0%	0%	4%	0%	11%	–	–	–	–	–	–	–	–	–
Cc1cc(N2CCC(NS(=O)(=O)c3ccc(F)cc3)CC2)nc(Nc2cccc(C#N)c2)n1.O=C(O)C(F)(F)F [GSK1653537]	0%	15%	0%	18%	0%	0%	0%	0%	1%	19%	–	–	–	–	–	–	–	–	–
CCn1c(-c2ccncc2)nc2cnccc21 [SB-735216]	16%	0%	24%	50%	0%	0%	0%	19%	6%	15%	–	–	–	–	–	–	–	–	–
Nc1nccc2scc(-c3ccc4c(c3)CCN4C(=O)Cc3cc(F)ccc3F)c12 [GSK2587663]	0%	8%	0%	0%	11%	0%	0%	0%	6%	22%	–	–	–	–	–	–	–	–	–
Cc1cccc(-c2nc(Nc3ccc4[nH]nnc4c3)c3ccccc3n2)n1 [GW867587]	10%	0%	0%	7%	0%	0%	0%	0%	0%	0%	–	–	–	–	–	–	–	–	–
COc1ccc(-c2nc3n(c2-c2ccncc2)CCC3)cc1 [SKF-104493]	–	–	–	–	–	–	0%	–	–	–	12% and 13%	0% and 1%	16% and 0%	35% and 0%	21% and 9%	0% and 8%	35% and 43%	0% and 16%	1% and 48%
CCc1nc(-c2cccc(N(C)S(=O)(=O)c3ccccc3)c2)c(-c2ccnc(Nc3ccc(N4CCN(C(C)=O)CC4)nc3)n2)s1 [GSK1645895]	19%	19%	0%	0%	41%	0%	0%	99.4%	0%	0%	–	–	–	–	–	–	–	–	–
Nc1nc(-c2ccc3c(N)n[nH]c3c2)cc(N2CCCCC2)n1 [GSK2228768]	0%	45%	0%	0%	5%	0%	0%	0%	0%	8%	–	–	–	–	–	–	–	–	–
CC(=O)Nc1n[nH]c2ncc(-c3ccccc3)cc12 [SB-548492]	25%	25%	0%	20%	26%	0%	10%	12%	0%	2%	–	–	–	–	–	–	–	–	–
CS(=O)(=O)CCNCc1ccc(-c2ccc3ncnc(Nc4ccc(OCc5ccccc5)c(Cl)c4)c3c2)o1.Cl [GW574783]	0%	0%	0%	19%	0%	8%	0%	0%	5%	0%	–	–	–	–	–	–	–	–	–
FC(F)(F)c1cc(Nc2nccc(-c3c(-c4ccc(Cl)cc4)nn4ncccc34)n2)ccc1Cl [GW829351]	27%	0%	7%	4%	0%	0%	0%	21%	0%	2%	–	–	–	–	–	–	–	–	–
Clc1cc(Nc2ncnc3cc[nH]c23)ccc1OCc1ccccn1	0%	0%	0%	19%	35%	9%	0%	12%	8%	8%	–	–	–	–	–	–	–	–	–
COc1ccc(NC(=O)c2ccc(-c3cc(-c4nnc(C)o4)ccc3C)cc2)cc1 [GW595885]	0%	0%	0%	8%	7%	0%	0%	0%	21%	27%	–	–	–	–	–	–	–	–	–
Fc1cccc(COc2ccc(Nc3ncnc4sc(-c5ccc[nH]5)cc34)cc2Cl)c1 [GW707818]	14%	19%	3%	0%	26%	8%	0%	0%	9%	13%	–	–	–	–	–	–	–	–	–
O=c1cc(N2CCOCC2)nc2n(Cc3cccc(Cl)c3)ccn12 [GSK2296823]	0%	16%	0%	51%	0%	0%	6%	0%	11%	5%	–	–	–	–	–	–	–	–	–
COc1ccc(Nc2nccc(N3CCC(NC(=O)Nc4ccc5c(c4)OCO5)C3)n2)cc1 (stereo not drawn) [GSK1379745]	0%	29%	3%	17%	0%	3%	8%	0%	17%	40%	–	–	–	–	–	–	–	–	–
O=C(Nc1n[nH]c2nc(-c3ccco3)c(Br)cc12)c1ccc(CN2CCCC2)cc1.O=C(O)[C@H](O)[C@@H](O)C(=O)O [SB-742352]	0%	2%	0%	26%	0%	0%	26%	54%	0%	10%	–	–	–	–	–	–	–	–	–
CNc1nccc(-c2c(-c3ccc(F)cc3)ncn2C2CCN(C)CC2)n1 [SB-222903]	15%	0%	0%	0%	0%	13%	0%	3%	0%	27%	–	–	–	–	–	–	–	–	–
COC(=O)c1cccc(NC(=O)NCCNc2ccnc(Nc3ccc(F)cc3)n2)c1 [GSK1379883]	0%	17%	0%	7%	5%	0%	0%	0%	0%	5%	–	–	–	–	–	–	–	–	–
C[C@H]1CC[C@@H](C(=O)Nc2ccccc2)CN1c1cc(-c2ccc3c(N)n[nH]c3c2)nc(N)n1 [GSK2283293]	19%	54%	0%	16%	0%	0%	0%	0%	0%	4%	–	–	–	–	–	–	–	–	–
O=C(c1ccc(-c2cc(-c3c[nH]nc3-c3ccccn3)ccn2)cc1)N1CCCC1 [GW792479]	0%	0%	64%	26%	16%	0%	0%	0%	0%	20%	–	–	–	–	–	–	–	–	–
Cl.O=S(=O)(c1cccc(F)c1)c1ccc(Nc2ncnc3cc(Br)sc23)cc1Cl [GSK306886]	0%	100%	0%	0%	25%	0%	0%	0%	1%	5%	–	–	–	–	–	–	–	–	–
O=C(Nc1ccccc1)Nc1ccc(Oc2ccc3nccn3n2)cc1	3%	28%	16%	16%	0%	9%	0%	0%	0%	6%	–	–	–	–	–	–	–	–	–
O=C(Nc1ccccc1F)NC1CCN(c2ccnc(Nc3ccc(F)cc3)n2)C1 (stereo not drawn) [GSK1379722]	0%	0%	0%	3%	0%	0%	0%	0%	29%	10%	–	–	–	–	–	–	–	–	–
